USP1 inh = blocks the human USP1/UAF1 deubiquitinase complex. O94782. recombinant USP1/UAF1, Ub-Rhodamine cleavage fluorescence. Potency, µM (titrated, usually from 57.1 µM), inactives show at the highest dose activity change, negative = inhibition, most hits filed as inhibitors. hit rate 0.23% among 390,000. AID 743255; further: potency means the concentration at half of the fitted maximal effect; nearly all actives have a fitted effect of over 60% in size
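High-throughput fluorogenic screen: 1nM USP1/UAF1 complex, Ub-Rho substrate 150nM final, 50mM HEPES pH 7.8 with 0.5mM EDTA, 0.1 mg/ml BSA, 1mM TCEP and 0.01% Tween-20.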
VDR inhibitor = inhibitors of human vitamin D receptor | P11473 | VDR-SRC2-3 peptide fluorescence polarization, 2 h | Potency, µM, for the others: max response, negative = inhibition, most hits filed as inhibitors | hit rate 0.93% among 400,000 | AID 504847; further: potency means the concentration at half of the fitted maximal effect
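Measured by FP: displacement of SRC2-3 coactivator peptide from VDR by library compounds, following a two-hour ambient incubation.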
Coupling enz = counter-screen for Giardia aldolase inhibitors: coupling enzyme system. hit rate 0.67% among 290,000. activity change, negative = inhibition, % at 58.2 µM, hits read low. coupling enzyme system counterscreen, AmpLite Red fluorescence; in the data active means activity change below about -30%
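Compounds tested against the coupling enzymes alone at 57.5 uM final; readout was AmpLite Red fluorescence (525/598 nm) after 20 min at RT.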
GALK inhibitor = blocks human galactokinase activity | Purified GALK, Kinase-Glo residual ATP luminescence | Potency, µM (doses to about 57.5 µM), inactives show top-dose activity change, negative = inhibition, usual class: inhibitors | hit rate 0.007% among 270,000; further: potency means the concentration at half of the fitted maximal effect
Target sequence (P51570 whole entry, looked up): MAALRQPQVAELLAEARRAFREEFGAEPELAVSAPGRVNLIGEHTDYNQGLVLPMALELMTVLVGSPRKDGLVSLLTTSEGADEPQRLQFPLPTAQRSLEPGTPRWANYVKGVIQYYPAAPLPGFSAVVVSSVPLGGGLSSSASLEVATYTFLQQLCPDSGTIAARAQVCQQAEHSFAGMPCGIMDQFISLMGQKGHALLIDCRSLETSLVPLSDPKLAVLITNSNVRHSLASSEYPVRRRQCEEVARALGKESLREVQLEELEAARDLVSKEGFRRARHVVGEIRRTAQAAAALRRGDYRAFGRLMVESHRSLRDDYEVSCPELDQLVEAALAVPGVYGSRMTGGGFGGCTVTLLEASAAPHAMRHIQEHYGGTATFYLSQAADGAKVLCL
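Kinase-Glo Plus luminescence measured ATP left after a 1 h room-temperature reaction. The reaction used 5 nM GALK, 100 uM galactose and 35 uM ATP at pH 8.0 (20 mM HEPES, 5 mM MgCl2, 60 mM NaCl, 1 mM DTT, 0.01% BSA).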
PLK1 PBD inh = blocks phosphopeptide binding to human PLK1 polo-box domain. P53350. Plk1 PBD binding of FITC phosphopeptide, fluorescence polarization. Potency, µM, for inactives: max response, negative = inhibition, most hits filed as inhibitors. hit rate 2.8% among 360,000; further: potency means the concentration at half of the fitted maximal effect; series mostly up to about 57 µM; nearly all actives have a fitted effect of over 65% in size
USP2a inh = blocks human ubiquitin-specific protease USP2a; Potency, µM (titrated, usually from 38.3 µM), for the others: at the top dose activity change, negative = inhibition, actives largely listed as inhibitors; USP2 core, Ub-CHOP2 coupled fluorogenic reporter, 485/531; O75604; hit rate 0.01% among 330,000; AID 463254;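 further: potency means the concentration at half of the fitted maximal effect; plate controls were DMSO wells for no effect and full inhibition by NEM control for full effect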
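Cell-free coupled assay: 10nM USP2 core preincubated 30min RT with compound in Tris-HCl pH 8.0/CaCl2/CHAPS buffer, then 25nM Ub-CHOP2 and 25nM reporter substrate; fluorescence (Ex 485/Em 531) read after 60min RT, normalized to NEM inhibition, concentration-response curves fitted.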
The depositor's hits bear a star; ? = inconclusive; . = no result shown. Hits are enriched below; roughly 3.2% of the tested compounds scored in any of these assays. Unless noted, the call rests on the fitted dose curve; in most records, active means well fitted curve in the direction sought with a large enough effect; inconclusive means small, poorly fitted or top-dose-only effect, or another doubt; inactive means no such curve, though single readings can be large; an effect the other way counts as inactive or inconclusive. Unless noted, on the % scale 0 is the no-effect control and ±100 the full control effect.

SMILES	USP1 inh	VDR inhibitor	Coupling enz	GALK inhibitor	PLK1 PBD inh	USP2a inh
COC(=O)C1=C(C)Nc2ccc(C)cc2S1	-20%	71µM*	6	1%	?	-1%
O=C(C[n+]1ccc2ccccc2c1)c1cccc2ccccc12	-10%	-9%	0	5%	24µM*	1%
Oc1cccc(C=Nc2cccc3ccccc23)c1O	?	28µM*	-14	7%	-11%	-5%
O=C1CC(=O)CC(c2ccccc2)C1	-11%	?	4	4%	-3%	-1%
O=C(CCN1CCC(c2ccccc2)C1)c1cccs1 (stereo unspecified)	0%	?	1	1%	21µM*	0%
O=C(NNC(=O)C12CC3CC(CC(C3)C1)C2)c1ccco1	-20%	1%	4	6%	-9%	0%
Cc1ccc(C(=O)Nc2ccc3ncccc3c2)cc1	-21%	2%	-3	.	-8%	-2%
Cc1coc2cc3oc(=O)c(CC(=O)N4C[C@H]5C[C@@H](C4)c4cccc(=O)n4C5)c(C)c3cc12	-30%	-11%	1	.	-3%	0%
Cc1cc(C)c(S(C)(=O)=O)c(Oc2ccccc2C)n1	-4%	-13%	5	-2%	21µM*	3%
CCCCCSc1nc2c(c(=O)[nH]c(=O)n2C)n1CC	-18%	?	.	.	21µM*	.
COc1ccc(C(=O)COC(=O)CCS(=O)(=O)c2ccc(C)cc2)c(OC)c1	-24%	-7%	.	.	-1%	2%
COc1cccc(C(Nc2ccccc2)c2ccc3ccc(C)nc3c2O)c1 (stereo unspecified)	.	.	.	.	-22%	.
Cc1noc(NS(=O)(=O)c2ccc(N/C=C\C(=O)c3ccc(Br)cc3)cc2)c1C	-28%	-13%	14	-2%	27µM*	-4%
Cc1nnc(SCC2=C(C(=O)O)N3C(=O)C(NC(=O)c4cc(F)c(F)cc4Cl)C3SC2)s1 (stereo unspecified)	-16%	-4%	2	1%	?	9%
CCOC(=O)CCc1c(C)c2ccc(O)cc2oc1=O	-13%	-11%	-39*	2%	-13%	2%
CCSc1n[nH]c2nc3c(c(=O)n12)C1(CCCC1)Cc1ccccc1-3	-2%	-2%	-1	-7%	21µM*	1%
CC1(C)c2cc(O)ccc2OC1N1CCOCC1 (stereo unspecified)	-10%	-2%	0	-1%	-6%	1%
O=C(C#Cc1ccccc1)c1ccccc1	-16%	.	.	.	3µM*	.
CCc1cn([C@H]2C[C@H](O)[C@@H](CO)O2)c(=O)[nH]c1=O	-26%	-16%	3	0%	-1%	2%
CC(=O)c1cccc(NC(=O)c2ccc(C)o2)c1	-12%	-17%	1	7%	30µM*	1%
COc1ccccc1N1CCN(CCCCN2C(=O)C3CCCCN3C2=O)CC1 (stereo unspecified)	-8%	?	3	2%	8.4µM*	4%
COc1cc(/C=C2\C(=N)N3N=C(S(C)(=O)=O)SC3=NC2=O)cc(OC)c1OCCOc1cccc(C)c1	-14%	?	10	-12%	30µM*	1%
CCc1cc(=O)oc2cc(OCC(=O)NCCCN3CCOCC3)c(Cl)cc12	-15%	-26%	.	-1%	3%	1%
O=C(CSc1n[nH]c(=O)[nH]c1=O)Nc1ccc2c(c1)C(=O)c1ccccc1C2=O	?	?	13	4%	6.7µM*	-4%
O=C(NC1=C(Nc2ccc(Cl)cc2)C(=O)c2ccccc2C1=O)c1ccccc1	?	-9%	-30*	0%	-20%	0%
SMILES	USP1 inh	VDR inhibitor	Coupling enz	GALK inhibitor	PLK1 PBD inh	USP2a inh
C=CCC(C(=O)NC(C)c1ccccc1)C(=O)NC(C)c1ccccc1 (stereo unspecified)	-16%	-1%	2	5%	27µM*	-6%
CCOc1ccc(N(CC(=O)O)S(=O)(=O)c2ccc(F)cc2)cc1	3%	-10%	22	0%	-17%	8%
CCc1c(C)[nH]c2ccc(OC)cc2c1=S	-13%	2%	-3	-2%	13µM*	10%
OC(Cn1ccnc1)c1ccc(Cl)cc1Cl (stereo unspecified)	4%	-10%	2	4%	-5%	1%
Cc1ccc(/C=N\NC(=O)CCc2n[nH]c(=O)[nH]c2=O)o1	-21%	?	2	4%	17µM*	3%
COc1ccc(-n2ncc3c2CC(C)(C)CC3NC(=O)CSc2ccccn2)cc1 (stereo unspecified)	-10%	-13%	0	-3%	-15%	-5%
O=C(COc1ccc(Br)cc1Br)NC1CCS(=O)(=O)C1 (stereo unspecified)	-7%	-17%	.	.	-7%	0%
O=S(=O)(NCCCCCNS(=O)(=O)c1ccccc1)c1ccccc1	0%	-22%	2	0%	30µM*	0%
CCOC(=O)C1CCN(C(=O)CCc2nnc3ccc(NCc4ccco4)nn23)CC1	-17%	-1%	.	3%	-11%	-1%
COCCNC(=O)CN(Cc1ccccc1)S(=O)(=O)c1ccc2nc(C)sc2c1	-10%	15%	-3	.	-3%	4%
COC(=O)CCC(=O)OC1(C)C(=O)C2=CN(Cc3ccccc3)C(c3ccc(OC)cc3)=CC2=C(Br)C1=O (stereo unspecified)	?	?	-4	.	?	.
COc1ccccc1CCNC(=O)C(=O)NCC1OCCN1S(=O)(=O)c1cc(F)ccc1F (stereo unspecified)	-27%	7%	0	.	-8%	0%
O=C(CSc1n[nH]c(-c2cccnc2)n1)OC1CCCCC1	-7%	?	3	0%	12µM*	0%
CCCOC(=O)c1c(-c2ccc(OC)cc2)oc2ccc(-c3ccc(OC)nc3)cc12	15%	-29%	-2	.	38µM*	0%
N#CC(C#N)=C1C=CC=CN1/C(=C\c1ccco1)C(=O)c1ccc(Cl)cc1	-10%	8.9µM*	0	-3%	12µM*	0%
COC(=O)CCC(=O)OC1(C)C(=O)C2=CN(CCCOC(C)C)C(c3ccc(OC)cc3)=CC2=C(Br)C1=O (stereo unspecified)	28µM*	?	-41*	-2%	?	12%
CC(C)CN(C(=O)COC(=O)c1cnc(Cl)c(Cl)c1)c1c(N)n(Cc2ccccc2)c(=O)[nH]c1=O	-13%	-12%	.	.	-5%	0%
COc1ccc(-n2nc(N)c(C(N)=O)n2)cc1	-2%	-20%	-1	0%	19µM*	1%
O=C(c1cccc(Br)c1)N1CCN(c2cnn(-c3ccccc3)c(=O)c2Cl)CC1	-22%	-1%	-1	0%	7%	7%
Cc1ccc2c(c1)-n1c(nc3cc(C)ccc3c1=O)C(Cc1ccccc1)NC2=O (stereo unspecified)	.	.	.	.	.	-2%
C=CCN=Cc1sc2ccc(OCC)cc2c1O	.	.	2	0%	.	2%
CC(=O)c1c(C)oc2c1cc(NS(=O)(=O)c1ccc(C(C)(C)C)cc1)c1ccccc12	-3%	-29%	.	.	.	.
